Positions count from the first letter of the chain named.

Consider 14 sequences from article PMC8384837, “Expanding the binding specificity for RNA recognition by a PUF domain”.

Common to all, as to assay: yeast three-hybrid, YBZ-1, SC-Leu-His + 0.5 mM 3-AT, 4 days
What all share (conditions): tags: N-Gal4 AD-HA kept; label: inside an RPR1-promoter hybrid RNA with tandem MS2 sites; ssRNA

For one experiment, the target named is PUM1 PUF domain R5-KRQ (Homo sapiens, UniProt Q14671 828-1176, C1007K). The gist of the method:
(§1)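 Pumilio-1 PUF domain libraries, randomized (NNK) at the three base-contacting residues of each repeat, were co-expressed with matching RNA elements from a centromeric plasmid in strain YBZ-1 (LexA–MS2 coat fusion, HIS3 reporter). Transformants were plated on SC-Leu (input) and SC-Leu-His + 0.5 mM 3-AT (selection) for four days, and repeat regions were PCR-amplified and Illumina-sequenced. The interaction score is the log2 change in variant frequency from input to selection, with pseudocount 1 where absent.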

The target of the next experiment is PUM1 PUF domain R5-GRN (Homo sapiens, UniProt Q14671 828-1176, C1007G;Q1011N). The gist of the method: as §1
The next experiment addresses PUM1 PUF domain R5-HRR (Homo sapiens, UniProt Q14671 828-1176, C1007H;Q1011R). The gist of the method:
as §1

A further experiment deals with PUM1 PUF domain R5-KRV (Homo sapiens, UniProt Q14671 828-1176, C1007K;Q1011V). Summed up: as §1
Another experiment concerns the target PUM1 PUF domain R1-RRN (Homo sapiens, UniProt Q14671 828-1176, S863R;Q867N). Summed up:
as §1

Another experiment concerns the target PUM1 PUF domain R1-YVK (Homo sapiens, UniProt Q14671 828-1176, S863Y;R864V;Q867K). Summed up:
as §1

For a further experiment, the target named is PUM1 PUF domain R8-KHC (Homo sapiens, UniProt Q14671 828-1176, N1122K;Y1123H;Q1126C). The gist of the method: as §1
The next experiment addresses PUM1 PUF domain R7-RTM (Homo sapiens, UniProt Q14671 828-1176, S1079R;N1080T;E1083M). The gist of the method: as §1
The next experiment deals with PUM1 PUF domain R7-RGG (Homo sapiens, UniProt Q14671 828-1176, S1079R;N1080G;E1083G). The gist of the method: as §1
Another experiment addresses PUM1 PUF domain R4-EYA (Homo sapiens, UniProt Q14671 828-1176, N971E;H972Y;Q975A). Summed up: as §1
A further experiment addresses PUM1 PUF domain R3-ACR (Homo sapiens, UniProt Q14671 828-1176, C935A;R936C;Q939R). Summed up:
as §1

A further experiment deals with PUM1 PUF domain R3-RCW (Homo sapiens, UniProt Q14671 828-1176, C935R;R936C;Q939W). Summed up:
as §1

The target of the next experiment is PUM1 PUF domain R5-TRF (Homo sapiens, UniProt Q14671 828-1176, C1007T;Q1011F). The gist of the method:
as §1

A further experiment has as its target PUM1 PUF domain R1-RKD (Homo sapiens, UniProt Q14671 828-1176, S863R;R864K;Q867D). The gist of the method: as §1
Another experiment deals with PUM1 PUF domain R3-GRL (Homo sapiens, UniProt Q14671 828-1176, C935G;Q939L). Summed up: as §1
Another experiment has as its target PUM1 PUF domain R3-IYD (Homo sapiens, UniProt Q14671 828-1176, C935I;R936Y;Q939D). The gist of the method:
as §1

A further experiment concerns the target PUM1 PUF domain R8-RGW (Homo sapiens, UniProt Q14671 828-1176, N1122R;Y1123G;Q1126W). The gist of the method: as §1
For a further experiment, the target named is T1, PUM1 PUF domain R6-HWL (Homo sapiens, UniProt Q14671 828-1176, N1043H;Y1044W;Q1047L).
T1 sequence: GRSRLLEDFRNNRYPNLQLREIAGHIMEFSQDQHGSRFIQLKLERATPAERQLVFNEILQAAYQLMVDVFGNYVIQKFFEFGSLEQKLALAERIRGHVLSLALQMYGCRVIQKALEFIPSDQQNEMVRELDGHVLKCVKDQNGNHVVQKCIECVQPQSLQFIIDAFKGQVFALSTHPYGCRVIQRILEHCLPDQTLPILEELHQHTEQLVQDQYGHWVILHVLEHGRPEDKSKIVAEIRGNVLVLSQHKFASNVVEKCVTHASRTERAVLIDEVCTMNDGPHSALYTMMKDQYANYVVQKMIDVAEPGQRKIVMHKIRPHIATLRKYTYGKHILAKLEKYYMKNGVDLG
Summed up: as §1

In the next experiment the target is T2, PUM1 PUF domain R6-TFA (Homo sapiens, UniProt Q14671 828-1176, N1043T;Y1044F;Q1047A).
T2 sequence: T1 sequence with H216T, W217F, L220A
The gist of the method:
as §1

The next experiment deals with PUM1 PUF domain R4-RHL (Homo sapiens, UniProt Q14671 828-1176, N971R;Q975L). Summed up:
as §1

For “GGCUAGAACUAGUGGAUCCCCCGGCGCCCGGCGGCUCGAGCCCGGGUAAGUGUCAAUAGUCUGCAUGCCGCCGGGCGCCAUGCCUGCAGGUCGACUCUAGAAAACAUG”, the binding signal in the experiment with PUM1 PUF domain R5-KRQ is 5.21 log2 enrichment (interaction score); in the experiment with PUM1 PUF domain R5-GRN, 1.4 log2 enrichment (interaction score); in the experiment with PUM1 PUF domain R5-HRR, 2.4 log2 enrichment (interaction score); with PUM1 PUF domain R5-KRV, 4.1 log2 enrichment (interaction score).

With “GGCUAGAACUAGUGGAUCCCCCGGCGCCCGGCGGCUCGAGCCCGGGUAAGUGUAAAUCGUCUGCAUGCCGCCGGGCGCCAUGCCUGCAGGUCGACUCUAGAAAACAUG”, the binding signal is 5.26 log2 enrichment (interaction score) with PUM1 PUF domain R1-RRN and 1.62 log2 enrichment (interaction score) with PUM1 PUF domain R1-YVK.

Consider “GGCUAGAACUAGUGGAUCCCCCGGCGCCCGGCGGCUCGAGCCCGGGUAAGCGUAAAUAGUCUGCAUGCCGCCGGGCGCCAUGCCUGCAGGUCGACUCUAGAAAACAUG”, for which the binding signal with PUM1 PUF domain R8-KHC is 5.19 log2 enrichment (interaction score).

Turning to “GGCUAGAACUAGUGGAUCCCCCGGCGCCCGGCGGCUCGAGCCCGGGUAAGUCUAAAUAGUCUGCAUGCCGCCGGGCGCCAUGCCUGCAGGUCGACUCUAGAAAACAUG”, the binding signal with PUM1 PUF domain R7-RTM is 0.72 log2 enrichment (interaction score); with PUM1 PUF domain R7-RGG, 1.37 log2 enrichment (interaction score).

For the sequence “GGCUAGAACUAGUGGAUCCCCCGGCGCCCGGCGGCUCGAGCCCGGGUAAGUGUAUAUAGUCUGCAUGCCGCCGGGCGCCAUGCCUGCAGGUCGACUCUAGAAAACAUG”, the binding signal with PUM1 PUF domain R4-EYA was 3.44 log2 enrichment (interaction score).

With “GGCUAGAACUAGUGGAUCCCCCGGCGCCCGGCGGCUCGAGCCCGGGUAAGUGUAAGUAGUCUGCAUGCCGCCGGGCGCCAUGCCUGCAGGUCGACUCUAGAAAACAUG”, the binding signal in the experiment with PUM1 PUF domain R3-ACR was 4.11 log2 enrichment (interaction score); in the experiment with PUM1 PUF domain R3-RCW it was 3 log2 enrichment (interaction score).

Turning to “GGCUAGAACUAGUGGAUCCCCCGGCGCCCGGCGGCUCGAGCCCGGGUAAGUGUGAAUAGUCUGCAUGCCGCCGGGCGCCAUGCCUGCAGGUCGACUCUAGAAAACAUG”, the binding signal was 0.49 log2 enrichment (interaction score) in the experiment with PUM1 PUF domain R5-KRQ and 2.92 log2 enrichment (interaction score) with PUM1 PUF domain R5-GRN.

Take “GGCUAGAACUAGUGGAUCCCCCGGCGCCCGGCGGCUCGAGCCCGGGUAAGUGUUAAUAGUCUGCAUGCCGCCGGGCGCCAUGCCUGCAGGUCGACUCUAGAAAACAUG”: the binding signal with PUM1 PUF domain R5-TRF was 3.8 log2 enrichment (interaction score); with PUM1 PUF domain R5-GRN, 3.83 log2 enrichment (interaction score); with PUM1 PUF domain R5-HRR, 4.62 log2 enrichment (interaction score).

For the sequence “GGCUAGAACUAGUGGAUCCCCCGGCGCCCGGCGGCUCGAGCCCGGGUAAGUGUAAAUUGUCUGCAUGCCGCCGGGCGCCAUGCCUGCAGGUCGACUCUAGAAAACAUG”, the binding signal with PUM1 PUF domain R1-RKD is 2.73 log2 enrichment (interaction score); with PUM1 PUF domain R1-YVK, 2.55 log2 enrichment (interaction score).

Regarding “GGCUAGAACUAGUGGAUCCCCCGGCGCCCGGCGGCUCGAGCCCGGGUAAGUGUACAUAGUCUGCAUGCCGCCGGGCGCCAUGCCUGCAGGUCGACUCUAGAAAACAUG”, in the experiment with PUM1 PUF domain R4-EYA, the binding signal is 0.75 log2 enrichment (interaction score).

Consider “GGCUAGAACUAGUGGAUCCCCCGGCGCCCGGCGGCUCGAGCCCGGGUAAGUGUAAUUAGUCUGCAUGCCGCCGGGCGCCAUGCCUGCAGGUCGACUCUAGAAAACAUG”, for which the binding signal was 0.66 log2 enrichment (interaction score) with PUM1 PUF domain R3-GRL, 3.08 log2 enrichment (interaction score) with PUM1 PUF domain R3-ACR, 3.79 log2 enrichment (interaction score) with PUM1 PUF domain R3-RCW and 2.12 log2 enrichment (interaction score) in the experiment with PUM1 PUF domain R3-IYD.

“GGCUAGAACUAGUGGAUCCCCCGGCGCCCGGCGGCUCGAGCCCGGGUAAGUUUAAAUAGUCUGCAUGCCGCCGGGCGCCAUGCCUGCAGGUCGACUCUAGAAAACAUG”: the binding signal with PUM1 PUF domain R7-RTM is 2.58 log2 enrichment (interaction score); with PUM1 PUF domain R7-RGG it was 3.65 log2 enrichment (interaction score).

For the sequence “GGCUAGAACUAGUGGAUCCCCCGGCGCCCGGCGGCUCGAGCCCGGGUAAGUGUAAAUGGUCUGCAUGCCGCCGGGCGCCAUGCCUGCAGGUCGACUCUAGAAAACAUG”, the binding signal with PUM1 PUF domain R1-RRN was 2.89 log2 enrichment (interaction score).

Consider “GGCUAGAACUAGUGGAUCCCCCGGCGCCCGGCGGCUCGAGCCCGGGUAAGUGUAAAUAGUCUGCAUGCCGCCGGGCGCCAUGCCUGCAGGUCGACUCUAGAAAACAUG”, for which the binding signal with PUM1 PUF domain R5-KRQ was 2.89 log2 enrichment (interaction score); with PUM1 PUF domain R8-RGW it was 2.47 log2 enrichment (interaction score); with PUM1 PUF domain R6-HWL, 6.48 log2 enrichment (interaction score); with PUM1 PUF domain R5-TRF it was 3.08 log2 enrichment (interaction score); in the experiment with PUM1 PUF domain R3-GRL it was 2.71 log2 enrichment (interaction score); with PUM1 PUF domain R3-ACR it was 0.84 log2 enrichment (interaction score). In addition, the binding signal was 3.37 log2 enrichment (interaction score) with PUM1 PUF domain R5-GRN; 2.34 log2 enrichment (interaction score) in the experiment with PUM1 PUF domain R4-EYA; 1.38 log2 enrichment (interaction score) with PUM1 PUF domain R5-HRR; 3.93 log2 enrichment (interaction score) with PUM1 PUF domain R6-TFA; 3.62 log2 enrichment (interaction score) with PUM1 PUF domain R4-RHL; 3.08 log2 enrichment (interaction score) with PUM1 PUF domain R3-IYD.
